Results filed as inconclusive are left out. Activity calls are given as the source filed them. The call rests on the fitted dose curve; in most records, active means well fitted curve in the direction sought with a large enough effect; inconclusive means small, poorly fitted or top-dose-only effect, or another doubt; inactive means no such curve, though single readings can be large; an effect the other way counts as inactive or inconclusive.
What was measured:
[1] = test system: Zika virus NS2B-NS3 protease (linked construct); experiment: Primary screen NINDS Rhodamine qHTS for Zika virus inhibitors (AID 1347160); further: on the % scale 0 is the no-effect control and ±100 the full control effect; nearly all actives have a fitted effect of over 55% in size
Summary of the method: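 In 10 mM Tris-HCl pH 8.0 containing 0.01% Tween 20, linked NS2B-NS3 protease (25 nM final) is exposed to test compounds for 15 min. Cleavage of 1.5 microM Rhodamine110 substrate is tracked by fluorescence over 15 min.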

[2] = Primary qHTS for inhibitors of nuclear receptor binding SET domain protein 2 (NSD2) in an isogenic RCH-ACV NSD2 p.E1099K mutant (9B) (AID 1645876); further: on the % scale 0 is the no-effect control and ±100 the full control effect; nearly all actives have a fitted effect of over 70% in size
[3] = Primary qHTS for inhibitors of nuclear receptor binding SET domain protein 2 (NSD2) in an RCH-ACV wild type WT cells (2C) (AID 1645877); further: on the % scale 0 is the no-effect control and ±100 the full control effect; nearly all actives have a fitted effect of over 70% in size
[4] = molecular target: Glutathione peroxidase 1 (Homo sapiens) (UniProt P07203); experiment: Primary qHTS Assay for Inhibitors of Recombinant Selenoprotein Glutathione Peroxidase 1 (GPX1) (AID 1845191); further: nearly all actives have a fitted effect of over 65% in size
Summary of the method: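 Recombinant GPX1 (10 nM final) was preincubated with compound for 30 min at room temperature, then reacted with 1 mM GSH, 0.5 mM CHP, 0.5 mM NADPH and 100 nM glutathione reductase; NADPH fluorescence (340/450 nm) was read at 0 and 15 min.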

[5] = molecular target: Phospholipid hydroperoxide glutathione peroxidase GPX4 (Homo sapiens) (UniProt P36969); experiment: Primary qHTS Assay for Inhibitors of Recombinant Selenoprotein Glutathione Peroxidase 4 (GPX4) (AID 1845192); further: nearly all actives have a fitted effect of over 65% in size
Summary of the method: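 GR-coupled readout: 100 nM GR, 1 mM GSH, 0.5 mM NADPH; NADPH fluorescence (ex 340/em 450 nm) read at t=0 and after 15 min RT. GPX4 200 nM, preincubated 30 min with compound; substrate 0.5 mM CHP.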

[6] = molecular target: Luciferin 4-monooxygenase (Photinus pyralis) (UniProt P08659); experiment: Primary firefly luciferase (FLuc) qHTS assay for identification of artifact compounds. (AID 1845220); conditions: outcome: dose series up to 54.1 µM unless noted; further: nearly all actives have a fitted effect of over 60% in size
Summary of the method: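 qHTS, 15 min compound preincubation with substrate (10 uM luciferin, 10 uM ATP) at RT, then 10 nM FLuc; 5 min; luminescence; % inhibition vs no-enzyme/DMSO controls, 4-parameter Hill fit.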

[7] = Primary fluorescence-based thiol-reactive (MSTI) qHTS assay for identification of artifact compounds. (AID 1845221);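 further: thiol-reactive compounds lower the probe fluorescence signal; nearly all actives have a fitted effect of over 65% in size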
Summary of the method: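 A multi-concentration qHTS design tested compounds against 4 uM MSTI, pH 7.4 phosphate-buffered saline. Plates were protected from light for 1 h at room temperature before imaging fluorescence.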

[8] = test system: Nanoluciferase (engineered Oplophorus gracilirostris luciferase); experiment: Primary Nanoluciferase (NLuc) qHTS assay for identification of artifact compounds. (AID 1845222);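 further: 0% = DMSO and -100% = no enzyme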
Summary of the method: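 Luminescence read-out of secreted NLuc in S16 cell conditioned medium (1:55); compounds tested with 15 min RT preincubation, then Nano-Glo substrate 1:100, 5 min. % inhibition vs no-enzyme and DMSO controls, 4-parameter Hill fit.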

CRL-7250 = normal cell line; experiment: Cytotoxic Profiling of Annotated Libraries Using Quantitative High-Throughput Screening (AID 1296008); conditions: Five cell lines viability, CellTiter-Glo ATP luminescence, 48-72 h; max response: hits give low values; further: nearly all actives have a fitted effect of over 60% in size; on max response: on the % scale 0 is the no-effect control and ±100 the full control effect
Summary of the method: (§1)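 Compounds were pin-transferred onto cells and incubated 48 or 72 hr at 37 degree Celsius, 95% humidity. CellTiter-Glo was added, plates sat 10 min at room temperature, then ATP-coupled luminescence was imaged as the viability read-out.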

HEK293 = experiment: as above; conditions: Five cell lines viability, CellTiter-Glo ATP luminescence, 48-72 h; max response: hits give low values
Summary of the method: as §1

HaCat = experiment: as above; conditions: Five cell lines viability, CellTiter-Glo ATP luminescence, 48-72 h; max response: hits give low values
Summary of the method: as §1

NIH3T3 = experiment: as above; conditions: Five cell lines viability, CellTiter-Glo ATP luminescence, 48-72 h; max response: hits give low values
Summary of the method: as §1

C33A = experiment: Primary qHTS to identify gynecologic anti-cancer compounds using libraries of approved drugs and bioactive compounds (AID 1345084); conditions: Gynecologic cancer cell panel viability, ATPlite luminescence, 48 h; series mostly up to 57.5 µM; further: on the % scale 0 is the no-effect control and ±100 the full control effect; nearly all actives have a fitted effect of over 55% in size
Summary of the method: (§2)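 ATP-based viability (ATPlite), 1,000 cells/well, 16 h pre-incubation, 48 h compound at 37 C, 5% CO2, 15 min RT before read.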

CASKI = experiment: as above; conditions: Gynecologic cancer cell panel viability, ATPlite luminescence, 48 h; series mostly up to 57.5 µM
Summary of the method: as §2

Es-2 = experiment: as above; conditions: Gynecologic cancer cell panel viability, ATPlite luminescence, 48 h; series mostly up to 57.5 µM
Summary of the method: as §2

Hek293T = experiment: as above; conditions: Gynecologic cancer cell panel viability, ATPlite luminescence, 48 h, control line for the selectivity index; series mostly up to 57.5 µM
Summary of the method: as §2

OV90 = experiment: as above; conditions: Gynecologic cancer cell panel viability, ATPlite luminescence, 48 h; series mostly up to 57.5 µM
Summary of the method: as §2

PA-1 = experiment: as above; conditions: Gynecologic cancer cell panel viability, ATPlite luminescence, 48 h; series mostly up to 57.5 µM
Summary of the method: as §2

Tov-21-G = experiment: as above; conditions: Gynecologic cancer cell panel viability, ATPlite luminescence, 48 h; series mostly up to 57.5 µM
Summary of the method: as §2

Tov112D = experiment: as above; conditions: Gynecologic cancer cell panel viability, ATPlite luminescence, 48 h; series mostly up to 57.5 µM
Summary of the method: as §2

Sequence of Glutathione peroxidase 1 (Homo sapiens) (P07203 whole entry, looked up): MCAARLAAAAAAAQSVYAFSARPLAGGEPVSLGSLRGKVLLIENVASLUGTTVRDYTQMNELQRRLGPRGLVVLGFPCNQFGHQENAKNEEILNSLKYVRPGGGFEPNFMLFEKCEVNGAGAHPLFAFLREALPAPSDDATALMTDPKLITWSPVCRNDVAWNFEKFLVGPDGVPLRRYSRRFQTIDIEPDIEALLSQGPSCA
Sequence of Phospholipid hydroperoxide glutathione peroxidase GPX4 (Homo sapiens) (P36969 whole entry, looked up): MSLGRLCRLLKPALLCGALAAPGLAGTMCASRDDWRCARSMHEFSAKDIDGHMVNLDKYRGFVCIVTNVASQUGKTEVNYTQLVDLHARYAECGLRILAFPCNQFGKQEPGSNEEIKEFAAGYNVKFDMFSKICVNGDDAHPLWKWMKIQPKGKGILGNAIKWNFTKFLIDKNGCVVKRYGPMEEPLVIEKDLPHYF

C=CC(C)(C)c1[nH]c2c(CC=C(C)C)cc(CC=C(C)C)cc2c1C[C@@H]1NC(=O)[C@H](C)NC1=O
inactive: Potency [1] | Potency [2] | Potency [3] | Potency [4] | Potency [5] | outcome [6] | Potency [7] | Potency [8] | max response (CRL-7250) 3.03% | max response (HEK293) -8.14% | max response (HaCat) -1.56% | max response (NIH3T3) 2.77% | Potency (C33A) | Potency (CASKI) | Potency (Es-2) | Potency (Hek293T) | Potency (OV90) | Potency (PA-1) | Potency (Tov-21-G) | Potency (Tov112D)

C[C@]12CC[C@H]3[C@@H](CCC4=C/C(=N/OCC(=O)O)CC[C@@]43C)[C@@H]1CC[C@@H]2O
inactive: Potency [1] | Potency [2] | Potency [3] | Potency [4] | outcome [6] | Potency [7] | Potency [8] | max response (CRL-7250) -2.05% | max response (HEK293) -5.05% | max response (HaCat) -24.1% | max response (NIH3T3) 3.02% | Potency (C33A) | Potency (CASKI) | Potency (Es-2) | Potency (Hek293T) | Potency (OV90) | Potency (PA-1) | Potency (Tov-21-G) | Potency (Tov112D)

Oc1ccc2c3c1O[C@H]1c4[nH]c5c(N=C=S)cccc5c4C[C@@]4(O)[C@@H](C2)N(CC2CC2)CC[C@]314
inactive: Potency [1] | Potency [4] | Potency [5] | outcome [6] | Potency [7] | Potency [8] | max response (CRL-7250) 1.1% | max response (HEK293) -0.6% | outcome (HaCat) | max response (NIH3T3) -11% | Potency (C33A) | Potency (CASKI) | Potency (Es-2) | Potency (Hek293T) | Potency (OV90) | Potency (PA-1) | Potency (Tov-21-G) | Potency (Tov112D)

CC(=O)O[C@@H]1[C@H]2CC[C@H]3[C@@](C)(O)[C@@H]4C[C@H](O)C(C)(C)[C@@]4(O)[C@H](O)C[C@@]13C[C@@]2(C)O
inactive: Potency [1] | Potency [2] | Potency [3] | Potency [4] | Potency [5] | outcome [6] | Potency [7] | Potency [8] | outcome (CRL-7250) | max response (HEK293) 2% | max response (HaCat) -9.56% | max response (NIH3T3) 4.65% | Potency (C33A) | Potency (CASKI) | Potency (Es-2) | Potency (Hek293T) | Potency (OV90) | Potency (PA-1) | Potency (Tov-21-G) | Potency (Tov112D)

C[C@]12CCC(=O)C=C1CC[C@@H]1[C@@H]2[C@@H](O)C[C@]2(C)C(=O)CC[C@@H]12
inactive: Potency [1] | Potency [2] | Potency [3] | Potency [4] | Potency [5] | outcome [6] | Potency [7] | Potency [8] | outcome (CRL-7250) | max response (HEK293) -2.71% | max response (HaCat) -8.66% | max response (NIH3T3) 2.17% | Potency (C33A) | Potency (CASKI) | Potency (Es-2) | Potency (Hek293T) | Potency (OV90) | Potency (PA-1) | Potency (Tov-21-G) | Potency (Tov112D)

CN1CCc2cc3c(cc2C1C1OC(=O)c2c1ccc1c2OCO1)OCO3 (stereo not drawn)
inactive: Potency [1] | Potency [2] | Potency [3] | Potency [4] | Potency [5] | outcome [6] | Potency [7] | Potency [8] | max response (CRL-7250) -4.88% | max response (HEK293) 1.39% | max response (HaCat) -1.45% | max response (NIH3T3) 0.735% | Potency (C33A) | Potency (CASKI) | Potency (Es-2) | Potency (Hek293T) | Potency (OV90) | Potency (PA-1) | Potency (Tov-21-G) | Potency (Tov112D)

C/C=C1/CN2CC[C@]34C(=Nc5ccc(OC)cc53)C2C[C@@H]1C4(CO)C(=O)OC (stereo partly drawn)
inactive: Potency [1] | Potency [2] | Potency [3] | Potency [4] | Potency [5] | outcome [6] | Potency [7] | Potency [8] | max response (CRL-7250) 0.729% | max response (HEK293) 4.62% | outcome (HaCat) | max response (NIH3T3) 4.25% | Potency (C33A) | Potency (CASKI) | Potency (Es-2) | Potency (Hek293T) | Potency (OV90) | Potency (PA-1) | Potency (Tov-21-G) | Potency (Tov112D)

CC[C@H]1C2CC3[C@@H]4N(C)c5ccccc5[C@]45C[C@@H]([C@H]2[C@H]5O)N3[C@H]1O
inactive: Potency [1] | Potency [2] | Potency [3] | Potency [4] | outcome [6] | Potency [8] | max response (CRL-7250) 3.45% | max response (HEK293) 3.06% | outcome (HaCat) | max response (NIH3T3) 4.15% | Potency (C33A) | Potency (CASKI) | Potency (Es-2) | Potency (Hek293T) | Potency (OV90) | Potency (PA-1) | Potency (Tov-21-G) | Potency (Tov112D)

C=C1[C@@]23C(=O)O[C@H](C)[C@]24O[C@@]2(C(=C)[C@]5(C=CC(=O)OC5(C)C)CC[C@]32C)[C@H](O)[C@@]1(C)OC4=O
inactive: Potency [2] | Potency [3] | Potency [4] | outcome [6] | Potency [7] | Potency [8] | max response (CRL-7250) -20.6% | max response (HEK293) -10.4% | outcome (HaCat) | max response (NIH3T3) 0.197% | Potency (C33A) | Potency (CASKI) | Potency (Es-2) | Potency (Hek293T) | Potency (OV90) | Potency (PA-1) | Potency (Tov-21-G) | Potency (Tov112D)

N#CC(O[C@@H]1O[C@H](CO)[C@@H](O)[C@H](O)[C@H]1O)c1ccccc1 (stereo partly drawn)
inactive: Potency [1] | Potency [2] | Potency [3] | Potency [4] | Potency [5] | outcome [6] | Potency [7] | Potency [8] | outcome (CRL-7250) | max response (HEK293) -8.76% | max response (HaCat) -12% | max response (NIH3T3) 1.1% | Potency (C33A) | Potency (CASKI) | Potency (Es-2) | Potency (Hek293T) | Potency (OV90) | Potency (PA-1) | Potency (Tov-21-G) | Potency (Tov112D)

— PubChem BioAssay (NCATS)
